From PubChem BioAssay AID1159580 (chemical genetic matrix, 2015)
Among all 5,500 compounds or so, about 2,000 (36%) were called active. Not shown: some 18% with an inconclusive outcome. The list shows a part of the results. Unmarked numbers belong to inactive results. Rule as the data show it: active = normalized growth mostly below about 0.91 (no sharp cut-off); inconclusive = no clear call, values can overlap the other calls; inactive = mostly above about 0.92.

Assay: chemical genetic growth profiling, strain panel (AID 1159580);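 also: tested at 20 µM; growth read once vehicle control cultures reached saturation at 30 °C; 1 = growth at the plate median or of vehicle wells; lower values mean less growth of the strain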
Details: S. cerevisiae deletion strains, growth OD
[1] = locus YAL013W, strain DEP1, active compounds read low
[2] = locus YDL101C, strain DUN1, active compounds read low
[3] = locus YDR150W, strain NUM1, active compounds read low
[4] = locus YHR030C, strain SLT2, active compounds read low
[5] = locus YJR075W, strain HOC1, active compounds read low
[6] = locus YPL241C, strain CIN2, active compounds read low

CSC(=NC(=O)c1c(Cl)cccc1Cl)SC
normalized growth [1]: 0.886 (active)
normalized growth (locus YBR229C, strain ROT2, active compounds read low): 0.856 (active)
normalized growth [2]: 0.866 (active)
normalized growth (locus YDL134C, strain PPH21, active compounds read low): 0.782 (active)
normalized growth [3]: 0.992
normalized growth (locus YEL061C, strain CIN8, active compounds read low): 0.781 (active)
normalized growth (locus YGR078C, strain PAC10, active compounds read low): 0.912 (active)
normalized growth [4]: 0.194 (active)
normalized growth (locus YHR087W, strain rtc3, active compounds read low): 0.896 (active)
normalized growth (locus YJL187C, strain SWE1, active compounds read low): 0.82 (active)
normalized growth (locus YJR043C, strain POL32, active compounds read low): 0.904 (active)
normalized growth [5]: 0.776 (active)
normalized growth (locus YLR039C, strain RIC1, active compounds read low): 0.284 (active)
normalized growth (locus YLR058C, strain SHM2 (second series), active compounds read low): 0.924 (active)
normalized growth (locus YLR085C, strain ARP6, active compounds read low): 0.332 (active)
normalized growth (locus YLR262C, strain YPT6, active compounds read low): 0.275 (active)
normalized growth (locus YML094W, strain GIM5, active compounds read low): 0.85 (active)
normalized growth (locus YMR219W, strain ESC1, active compounds read low): 0.932 (active)
normalized growth (locus YMR263W, strain SAP30, active compounds read low): 0.931
normalized growth (locus YMR307W, strain GAS1, active compounds read low): 0.177 (active)
normalized growth (locus YNL128W, strain TEP1, active compounds read low): 0.928
normalized growth (locus YNL153C, strain GIM3, active compounds read low): 0.852 (active)
normalized growth (locus YNL298W, strain CLA4 (second series), active compounds read low): 0.636 (active)
normalized growth (locus YNL322C, strain KRE1, active compounds read low): 0.925 (active)
normalized growth (locus YNR030W, strain Alg12, active compounds read low): 0.747 (active)
normalized growth (locus YOL006C, strain TOP1, active compounds read low): 0.541 (active)
normalized growth (locus YPL055C, strain LGE1, active compounds read low): 0.919
normalized growth [6]: 0.663 (active)
normalized growth (locus YPR135W, strain CTF4, active compounds read low): 0.313 (active)

CSC(=NNc1ccccc1)NC(=O)c1c(Cl)cccc1Cl
normalized growth (locus YAR019C, strain CDC15, active compounds read low): 0.972
normalized growth (locus YBL105C, strain PKC1, active compounds read low): 0.967
normalized growth (locus YBR135W, strain CKS1, active compounds read low): 0.967
normalized growth (locus YBR136W, strain MEC1, active compounds read low): 0.972
normalized growth (locus YBR160W, strain CDC28, active compounds read low): 0.967
normalized growth (locus YDL017W, strain CDC7, active compounds read low): 0.981
normalized growth (locus YDL028C, strain MPS1, active compounds read low): 0.975
normalized growth [2]: 0.974
normalized growth (locus YDL108W, strain KIN28, active compounds read low): 0.963
normalized growth (locus YDL132W, strain cdc53, active compounds read low): 0.98
normalized growth (locus YDL214C, strain PRR2, active compounds read low): 0.89
normalized growth (locus YDR052C, strain DBF4, active compounds read low): 0.975
normalized growth (locus YDR054C, strain cdc34, active compounds read low): 0.961
normalized growth (locus YDR226W, strain ADK1, active compounds read low): 0.969
normalized growth (locus YDR477W, strain SNF1, active compounds read low): 0.923
normalized growth (locus YER123W, strain YCK3, active compounds read low): 0.812
normalized growth (locus YER133W, strain GLC7, active compounds read low): 0.918
normalized growth (locus YFL009W, strain cdc4, active compounds read low): 0.972
normalized growth (locus YFL029C, strain CAK1, active compounds read low): 0.958
normalized growth (locus YFR003C, strain YPI1, active compounds read low): 0.971
normalized growth (locus YFR019W, strain FAB1, active compounds read low): 0.904
normalized growth (locus YFR028C, strain CDC14, active compounds read low): 0.967
normalized growth (locus YGR040W, strain KSS1, active compounds read low): 0.887
normalized growth (locus YGR052W, strain FMP48, active compounds read low): 0.951
normalized growth (locus YGR092W, strain DBF2, active compounds read low): 0.82
normalized growth [4]: 0.909
normalized growth (locus YHR079C, strain IRE1, active compounds read low): 0.896
normalized growth (locus YHR082C, strain KSP1, active compounds read low): 0.938
normalized growth (locus YHR205W, strain SCH9, active compounds read low): 0.921
normalized growth (locus YIL147C, strain SLN1, active compounds read low): 0.975
normalized growth (locus YJL095W, strain BCK1, active compounds read low): 0.902
normalized growth (locus YJL128C, strain PBS2, active compounds read low): 0.945
normalized growth (locus YJL157C, strain FAR1, active compounds read low): 0.886
normalized growth (locus YJR016C, strain ILV3, active compounds read low): 0.966
normalized growth (locus YJR066W, strain TOR1 (second series), active compounds read low): 0.904
normalized growth (locus YJR066W, strain TOR1, active compounds read low): 0.968
normalized growth (locus YKL048C, strain ELM1, active compounds read low): 0.882
normalized growth (locus YKL067W, strain YNK1, active compounds read low): 0.892
normalized growth (locus YKL101W, strain HSL1, active compounds read low): 0.867
normalized growth (locus YKL193C, strain SDS22, active compounds read low): 0.969
normalized growth (locus YKL203C, strain TOR2, active compounds read low): 0.969
normalized growth (locus YLR113W, strain HOG1, active compounds read low): 0.738 (active)
normalized growth (locus YLR133W, strain CKI1, active compounds read low): 0.872
normalized growth (locus YLR403W, strain SFP1, active compounds read low): 0.897
normalized growth (locus YML070W, strain DAK1, active compounds read low): 0.806
normalized growth (locus YMR001C, strain CDC5, active compounds read low): 0.965
normalized growth (locus YMR205C, strain PFK2 (second series), active compounds read low): 0.887
normalized growth (locus YMR277W, strain FCP1, active compounds read low): 0.975
normalized growth (locus YNL006W, strain LST8, active compounds read low): 0.97
normalized growth (locus YNL020C, strain ARK1, active compounds read low): 0.88
normalized growth (locus YNL161W, strain CBK1, active compounds read low): 0.979
normalized growth (locus YNL183C, strain NPR1, active compounds read low): 0.927
normalized growth (locus YNL207W, strain RIO2, active compounds read low): 0.97
normalized growth (locus YNL222W, strain SSU72, active compounds read low): 0.961
normalized growth (locus YNL307C, strain MCK1 (second series), active compounds read low): 0.817
normalized growth (locus YOL078W, strain AVO1, active compounds read low): 0.968
normalized growth (locus YOL136C, strain PFK27, active compounds read low): 0.842
normalized growth (locus YOR061W, strain CKA2, active compounds read low): 0.798
normalized growth (locus YOR119C, strain RIO1, active compounds read low): 0.961
normalized growth (locus YOR231W, strain MKK1, active compounds read low): 0.82
normalized growth (locus YOR329C, strain SCD5, active compounds read low): 0.976
normalized growth (locus YPL031C, strain PHO85, active compounds read low): 0.917
normalized growth (locus YPL153C, strain RAD53, active compounds read low): 0.91
normalized growth (locus YPL204W, strain HRR25, active compounds read low): 0.906
normalized growth (locus YPL209C, strain IPL1, active compounds read low): 0.972
normalized growth (locus YPL256C, strain CLN2, active compounds read low): 0.814 (active)
normalized growth (locus YPR025C, strain CCL1, active compounds read low): 0.968
normalized growth (locus YPR106W, strain ISR1, active compounds read low): 0.955
normalized growth (locus YPR111W, strain DBF20, active compounds read low): 0.948
normalized growth (strain NNK1, active compounds read low): 0.964
normalized growth (strain TSCII, active compounds read low): 0.968

NC(N)=NC(=O)Cc1c(Cl)cccc1Cl
normalized growth [1]: 1.01
normalized growth (locus YAL040C, strain CLN3, active compounds read low): 0.979
normalized growth (locus YCL061C, strain MRC1 (second series), active compounds read low): 1
normalized growth [3]: 0.997
normalized growth (locus YDR363W, strain ESC2, active compounds read low): 0.997
normalized growth (locus YER002W, strain NOP16, active compounds read low): 1.04
normalized growth [5]: 1
normalized growth (locus YNL175C, strain NOP13, active compounds read low): 0.996
normalized growth (locus YNL197C, strain WHI3, active compounds read low): 1.02
normalized growth (locus YNL224C, strain SQS1, active compounds read low): 0.971
normalized growth (locus YOR083W, strain WHI5 (second series), active compounds read low): 1.01
normalized growth [6]: 1
